Shn3 3UTR inh – inhibitors of Schnurri-3 3'UTR reporter in osteoblasts. Clone20 osteoblast Shn3 3'UTR firefly luciferase, 24 h. inhibition, % at 12.5 µM. 0.52% of 360,000 active. AID 588674;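 active = mean inhibition of at least 75% with every replicate also reaching 75%; inconclusive = mean inhibition at least 75% but some replicate below; inactive = mean inhibition below 75%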;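 also: 0% = median of neutral control wells and 100% = pilot-screen positive control compound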
Mdm2 MdmX PPI – human Mdm2/MdmX binding inhibition; SaOS-2 split-luciferase Mdm2/MdmX complementation, luminescence; inhibition, % at 8 µM; 3% of 330,000 active; AID 485346;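 active = inhibition of at least 50% at 8 µM in the primary screen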
Target sequence (O15151 whole entry, looked up): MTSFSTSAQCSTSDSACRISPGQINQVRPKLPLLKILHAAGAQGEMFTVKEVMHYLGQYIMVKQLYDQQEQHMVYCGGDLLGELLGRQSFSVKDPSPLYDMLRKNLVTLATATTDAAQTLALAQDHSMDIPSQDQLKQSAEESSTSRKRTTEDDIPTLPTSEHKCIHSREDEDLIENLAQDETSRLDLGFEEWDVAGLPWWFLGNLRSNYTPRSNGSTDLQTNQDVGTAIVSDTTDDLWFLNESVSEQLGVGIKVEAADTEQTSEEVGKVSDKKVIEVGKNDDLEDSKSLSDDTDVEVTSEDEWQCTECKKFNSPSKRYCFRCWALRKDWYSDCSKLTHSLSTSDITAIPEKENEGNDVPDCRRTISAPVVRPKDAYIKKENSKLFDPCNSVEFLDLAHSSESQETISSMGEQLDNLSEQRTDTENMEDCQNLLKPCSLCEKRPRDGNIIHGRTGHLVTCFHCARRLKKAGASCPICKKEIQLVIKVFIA
Target sequence (Q00987 whole entry, looked up): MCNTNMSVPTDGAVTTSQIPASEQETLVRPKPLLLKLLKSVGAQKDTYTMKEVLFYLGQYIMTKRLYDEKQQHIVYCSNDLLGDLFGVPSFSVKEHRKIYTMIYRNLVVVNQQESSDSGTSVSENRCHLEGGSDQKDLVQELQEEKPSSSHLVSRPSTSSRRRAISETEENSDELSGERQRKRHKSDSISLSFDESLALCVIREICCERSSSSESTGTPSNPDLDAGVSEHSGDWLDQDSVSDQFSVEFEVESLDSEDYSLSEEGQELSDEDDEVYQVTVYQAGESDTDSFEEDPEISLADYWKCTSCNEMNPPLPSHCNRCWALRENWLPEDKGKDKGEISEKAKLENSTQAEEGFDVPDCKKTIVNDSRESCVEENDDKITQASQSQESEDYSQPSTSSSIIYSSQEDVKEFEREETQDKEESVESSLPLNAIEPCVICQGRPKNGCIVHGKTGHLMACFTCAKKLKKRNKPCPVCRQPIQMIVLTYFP
697 NFkB inh – lowers PMA/ionomycin-induced NF-kB signal in 697 B cells; inhibition, % at 4 µM; 0.33% of 330,000 active; 697 B-cell NF-kB luciferase reporter, 16 h; AID 435022; in the data active = inhibition above about 35%
Gli-Sufu block – Gli-Sufu pathway antagonism; Sufu-KO-LIGHT fibroblasts, Gli luciferase reporter luminescence; inhibition, % at 5 µM; 0.74% of 340,000 active;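 active = inhibition above about 55%, limit read from the data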;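 also: 0% = DMSO-treated cells and 100% = wells with medium but no cells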
Jurkat NFkB inh – lowers PMA/ionomycin-induced NF-kB signal in Jurkat cells; PMA/ionomycin-induced NF-kB luciferase reporter, luminescence; inhibition, % at 4 µM; 0.53% of 330,000 active; AID 435003; in the data active = inhibition above about 50%
Gli-Sufu confirm – Gli-SUFU antagonism confirmation, single concentration; inhibition, % at 5 µM; 40% of 2,500 active; shares compounds with Gli-Sufu block; AID 602428; Sufu-KO-LIGHT cells, Gli luciferase reporter, luminescence;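 active = mean inhibition at 5 µM reaching about 45%, limit read from the data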;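 also: plate controls were DMSO-treated cells for no effect and wells lacking cells for full effect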
SufuKO cytotox – cytotoxic in Gli-SUFU antagonist counter-screen. 32% of 2,500 active. shares compounds with Gli-Sufu block. AID 651994. cytotoxicity, % at 5 µM. Sufu-KO-LIGHT cells cytotoxicity, ATP luminescence;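 active = mean cytotoxicity at 5 µM above about 25%, limit read from the data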;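 also: cells exposed to compound overnight for roughly 16 to 18 hours; plate controls were DMSO wells with cells for no effect and medium without cells for full effect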
Wnt3a counter – Wnt3a reporter inhibition counter-screen | shares compounds with Gli-Sufu block | Wnt-LIGHT cells, Wnt3a-driven luciferase reporter, luminescence | inhibition, % at 6.25 µM | 20% of 2,500 active;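 active = mean inhibition above about 25%, limit read from the data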
The depositor's hits bear a star; ? = inconclusive; nt = no result shown. In the library only some 3.8% were active in any assay of this set; here they are far more common.

SMILES	Shn3 3UTR inh	Mdm2 MdmX PPI	697 NFkB inh	Gli-Sufu block	Jurkat NFkB inh	Gli-Sufu confirm	SufuKO cytotox	Wnt3a counter
Cc1cc(NC(=O)C(C)SCC(=O)N(C)CC(=O)Nc2ccc(Br)cc2C)no1 (stereo not given)	4	-3	-5	0	13	nt	nt	nt
O=C(c1ccc(Cl)c([N+](=O)[O-])c1)N1CCN(c2ccccn2)CC1	4	5	14	2	-6	nt	nt	nt
Cn1nccc1C(=O)N1CCOCC1	11	12	-18	-15	15	nt	nt	nt
Cc1ccccc1-n1nc(C(=O)c2cccs2)cc(-c2nc3ccccc3[nH]2)c1=N	17	39	-31	59*	-12	35	8	-82
CSCCC(NC(N)=O)C(=O)Nc1cccc(S(=O)(=O)N2CCOCC2)c1 (stereo not given)	6	8	-6	-7	-6	nt	nt	nt
COc1ccc(CCN2CC(C(=O)NCCc3ccc(C(F)(F)F)cc3)CCC2=O)cc1 (stereo not given)	-4	-5	-23	52	-17	9	17	-53
O=C(O)Cn1cnc2c(OCc3ccccc3)ncnc21	-11	19	-7	18	-5	nt	nt	nt
C=CCNC(=S)N1CCC(C(=O)c2ccc(Cl)cc2)CC1	4	15	-35	nt	-11	nt	nt	nt
CC(C)c1ccc(NC(=O)CN2C(=O)NC(C)(C3CC3)C2=O)cc1 (stereo not given)	-4	14	5	-4	-13	nt	nt	nt
CC(C)(C)c1ccc(S(=O)(=O)NCC2CCCO2)cc1 (stereo not given)	-2	-13	5	62*	-1	23	3	-38
CCOc1ccc(N(CC(=O)Nc2cc(OC)cc(OC)c2)S(=O)(=O)c2c(C)[nH]c(=O)[nH]c2=O)cc1	-7	-7	-11	-6	4	nt	nt	nt
COc1ccc(CN2CCNC(=O)C2CC(=O)NCCN2CCCCC2=O)c(F)c1 (stereo not given)	-8	7	1	4	-3	nt	nt	nt
Cc1nc2cc(N3CCN(C)CC3)c(NC(=O)Cc3ccccc3)cc2c(=O)n1Cc1ccccc1	25	-9	-25	54	6	49*	10	-14
CN(CCc1ccccn1)C(=O)CC1C(=O)NCCN1Cc1ccc(-c2ccccc2)cc1 (stereo not given)	10	5	7	60*	-4	9	1	-25
C[C@@H]1CN([C@H](C)CO)S(=O)(=O)c2ccc(Br)cc2O[C@H]1CN(C)C(=O)Nc1ccccc1	-8	nt	nt	nt	nt	nt	nt	nt
Cc1cn2c(-c3ccncc3)nnc2s1	2	25	16	54	9	24	21	7
CC(C)(C)C(=O)Nc1cc(S(=O)(=O)N2CCCCC2)ccc1N1CCCCC1	84*	-11	8	55	12	27	0	-18
Cn1cnnc1SCc1ccc(C(=O)N=Nc2c(O)n(Cc3ccc(Cl)cc3)c3ccccc23)cc1	5	30	-43	52	-10	22	6	-5
CN1CCN(CC(O)Cn2c3ccccc3c3ccccc32)CC1 (stereo not given)	7	29	10	7	1	nt	nt	nt
CC(C)(C)N1CC(C(=O)Nc2ccc(C(N)=O)cc2)CC1=O (stereo not given)	-18	nt	nt	nt	nt	nt	nt	nt
CCCN=C1N(C)C[C@@H]2[C@@H]3C(=O)N(C)C(=O)[C@@H]3[C@](Cc3ccccc3)(C(=O)OC)N12	4	5	7	-1	nt	nt	nt	nt
O=C(Cn1ccc([N+](=O)[O-])n1)c1ccccc1	-4	-19	-14	51	-17	8	21	-5
COc1ccc(C(=O)c2cc([N+](=O)[O-])ccc2N2CCOCC2)cc1	-1	nt	nt	53	nt	58*	62*	-15
Cc1ccc(NC(=S)NNc2ncc(C(F)(F)F)cc2Cl)cc1	35	15	-18	19	11	nt	nt	nt
CCCC(=O)NC1CCc2cc(OC)c(OC)c(OC)c2-c2ccc(OC)c(=O)cc21 (stereo not given)	6	nt	nt	56*	nt	58*	64*	-2
SMILES	Shn3 3UTR inh	Mdm2 MdmX PPI	697 NFkB inh	Gli-Sufu block	Jurkat NFkB inh	Gli-Sufu confirm	SufuKO cytotox	Wnt3a counter
COc1cc(C(=O)NC2CCN(C)CC2)ccc1Nc1ncc2c(n1)N(CCc1ccccc1)CCC(=O)N2C	-37	nt	nt	75*	nt	67*	3	-13
O=S(=O)(c1ccc(Br)cc1)c1nc(-c2ccco2)oc1NCC1CCCO1 (stereo not given)	-6	-18	29	62*	14	21	15	6
Nc1nonc1C(=O)NCCNCc1cc(Br)ccc1OCc1ccccc1F	85*	21	-14	51	13	44	34*	2
COc1ccccc1NS(=O)(=O)c1cc(NC(=O)c2ccccc2C)ccc1N1CCOCC1	-5	nt	nt	5	nt	nt	nt	nt
O=C(CCCc1nc(-c2ccc(Cl)cc2)no1)NCC1CCCO1 (stereo not given)	64	0	13	-8	13	nt	nt	nt
CCc1ccc(OC)c(S(=O)(=O)Nc2ccc(Cc3ccncc3)cc2)c1	82	22	-25	57*	13	58*	44*	29*
CCN(CC)CCOc1ccc(Br)cc1	-7	-7	20	-1	1	nt	nt	nt
CCC(CC)CN1C(N(C)C)=NC[C@@H]1CC(C)C	84	26	5	56*	3	51*	16	25
OCCN1CCN(C2CCC(c3ccc(F)cc3)c3ccc(F)cc32)CC1 (stereo not given)	nt	38	-23	1	-8	nt	nt	nt
COc1ccc(-c2cc(C(=O)Nc3ccc(F)cc3F)no2)cc1	8	24	6	-12	-12	nt	nt	nt
COc1ccc(S(=O)(=O)N2CCOCC2)cc1NC(=O)c1cc2ccccc2o1	7	-1	13	14	-9	nt	nt	nt
Cc1cc(C)n(-c2ccc(NC(=O)C3CCCCN3C(=O)c3ccc(C)s3)cc2)n1 (stereo not given)	2	19	-17	4	5	nt	nt	nt
CC1C(c2ccccc2)=Nn2c(=O)n(-c3ccccc3)c(=O)n21 (stereo not given)	4	nt	nt	nt	nt	nt	nt	nt
COc1ccc(CN(CCC#N)CCC2(c3ccccc3)CC(C)N(C)CC2C)cc1OC (stereo not given)	-24	0	-15	11	-5	nt	nt	nt
Cn1ccnc1C(=O)c1cc(SCC(=O)NC2CC2)nc2ccccc12	-2	13	13	24	0	nt	nt	nt
COc1ccc2nc3ccccc3nc2c1NC(=O)c1ccc(Cl)cc1Cl	20	6	-19	71*	-5	31	20	-26
Cc1nc(NCCc2ccc(S(N)(=O)=O)cc2)c2c(C)c(C)sc2n1	79	31	-26	63*	8	59*	39*	25

Bioassay records as filed in PubChem BioAssay.
